Structures are written as SMILES. Hit rate of the full screen: of about 2,400 compounds, about 950 (40%) were called active.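 Rule for the calls: active = thallium flux ratio, averaged over three wells, more than 5 SD below the buffer control mean; inactive = the rest.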 Only a sample is shown.

This experiment is described as follows: nonspecific thallium influx blockers, KCNK3-free cells – cell-based, non-induced KCNK3 line, FluxOR thallium, triplicate, counter-screen for KCNK3 inhibitor project, primary screen (AID 651747).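 For thallium flux ratio (lower = more inhibition): ratio is peak minus trough fluorescence over baseline then normalized to buffer controls.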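 Note: host cells are CHO cells without KCNK3 induction.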 Conditions: non-induced KCNK3 parental cells, at 10 µM; outcome: FluxOR thallium flux; thallium flux ratio (lower = more inhibition): hits give low values.
For the compound `COc1cccc(CNc2nc(C(F)(F)F)nc3ccccc23)c1`, the thallium flux ratio (lower = more inhibition) was 0.111 (active). The result for `CC[n+]1cc(C)ccc1/C=C/c1ccc(N(C)C)cc1` reads 0.106 (active); that for `COc1ccccc1NC(=O)CSc1nc2sc(C)c(C)c2c(=O)n1Cc1ccco1`, “inactive”; that for `COc1ccc(CC(=O)Nc2nc(-c3ccc(F)c(F)c3)cs2)cc1OC`, 0.102 (active). As to `c1ccc2c(NC3C4CC5CC(C4)CC3C5)nc(N3CCOCC3)nc2c1` (configuration not stated), the thallium flux ratio (lower = more inhibition) was 0.151 (active). The entry for `COc1ccc(Cl)cc1NC(=O)C(C)N1CCc2ccccc21` (configuration not stated) is “inactive”. With `CSc1nnc2c(n1)OC(c1ccsc1)N(C(C)=O)c1ccccc1-2` (configuration not stated), the thallium flux ratio (lower = more inhibition) result was “inactive”.

Regarding `CCCOc1ccc2c3c(c(=O)oc2c1OCCC)CCC3`, the thallium flux ratio (lower = more inhibition) is 0.158 (active). Take `N/C(Cc1ccc([N+](=O)[O-])cc1)=N\OC(=O)COc1ccc2ccccc2c1`: the thallium flux ratio (lower = more inhibition) result is “inactive”. The figure for `O=C(Nc1cccc(S(=O)(=O)Nc2ccc(Cl)cc2)c1)c1ccc2c(c1)OCCO2` is 0.136 (active); for `Cc1cc(C)c(S(=O)(=O)c2ccccc2)c(OC(=O)c2c(F)cccc2Cl)n1` it is “inactive”; for `COc1ccc([N+](=O)[O-])cc1-c1nc2ccccc2nc1-c1ccccc1` it is 0.129 (active). Turning to `Cc1nonc1C1CCCN1C(=O)c1cc(COc2cccc(C(F)(F)F)c2)on1` (configuration not stated), the thallium flux ratio (lower = more inhibition) result is “inactive”. On to `O=C(NCCc1c[nH]c2ccccc12)c1cccc(Br)c1`, for which the thallium flux ratio (lower = more inhibition) was 0.159 (active). Consider `CSc1nccc(NC(=O)c2ccc(C(C)(C)C)cc2)n1`, for which the thallium flux ratio (lower = more inhibition) result was “inactive”. For `Cc1ccc(NC(=O)c2cc([N+](=O)[O-])ccc2Cl)c(O)c1`, the thallium flux ratio (lower = more inhibition) result is “inactive”. With `CCc1nc(SCC(=O)NNC(=O)c2ccc(C)cc2)c2ccccc2n1`, the thallium flux ratio (lower = more inhibition) result is “inactive”.

Consider `c1ccc(C(c2ccccc2)N2CCN(Cc3nnnn3C3CCCCC3)CC2)cc1`, for which the thallium flux ratio (lower = more inhibition) was 0.129 (active). For `Cc1nc2ccccc2cc1OCc1ccc(F)cc1`, the thallium flux ratio (lower = more inhibition) entry was “inactive”. In the case of `Cc1cc(OCCCCOc2ccc(C#N)cc2)ccc1[N+](=O)[O-]`, the thallium flux ratio (lower = more inhibition) entry was “inactive”. Turning to `CC(=O)N(C1=C(Cl)C(=O)c2ccccc2C1=O)c1ccc(C(=O)O)cc1`, the thallium flux ratio (lower = more inhibition) was 0.11 (active). In the case of `CSc1cccc(NC(=S)N(C(C)C)C(C)c2ccccn2)c1` (configuration not stated), the thallium flux ratio (lower = more inhibition) result is “inactive”.

Turning to `O=C(Nc1ccccc1)O/N=C1\CCCCC1c1ccc([N+](=O)[O-])cc1[N+](=O)[O-]` (configuration not stated), the thallium flux ratio (lower = more inhibition) result is “inactive”.

On to `COc1ccc(C(C)=O)cc1COc1ccc(Cl)c(C)c1`, for which the thallium flux ratio (lower = more inhibition) is 0.158 (active). As to `O=C(N/N=C/c1sc(N2CCCCC2)nc1-c1cccs1)c1cccnc1`, the thallium flux ratio (lower = more inhibition) is 0.155 (active). For the compound `O=C(Cn1cc(C(=O)c2cccs2)c2ccccc21)NCc1cccs1`, the thallium flux ratio (lower = more inhibition) entry was “inactive”. In the case of `COc1ccc(S(=O)(=O)NCCCCOc2ccc(Cl)cc2)cc1`, the thallium flux ratio (lower = more inhibition) is 0.135 (active). For the compound `Cc1cccc(-c2nc3ccc(C(=O)NCCN4CCN(C)CC4)cc3nc2-c2cccc(C)c2)c1`, the thallium flux ratio (lower = more inhibition) is 0.106 (active). For the compound `COc1ccc(C2Nc3ccccc3C(=O)N2Cc2ccccc2)cc1Cn1nnc2ccccc21` (configuration not stated), the thallium flux ratio (lower = more inhibition) is 0.144 (active). On to `N#Cc1cccc(NC(=O)COC(=O)c2ccccc2C(=O)c2ccc(Cl)c([N+](=O)[O-])c2)c1`, for which the thallium flux ratio (lower = more inhibition) was 0.153 (active).

For the compound `[O-][n+]1ccc(OCc2ccccc2)cc1`, the thallium flux ratio (lower = more inhibition) result was “inactive”. As to `CSCc1cc(N(C)C)nc(SCc2ccc(Cl)cc2Cl)n1`, the thallium flux ratio (lower = more inhibition) is 0.15 (active). On to `CCOc1ccc(C2c3[nH]c4ccccc4c3CCN2Cc2cccn2-c2ncccn2)cc1` (configuration not stated), for which the thallium flux ratio (lower = more inhibition) entry is “inactive”.

As for `CCOc1ccccc1Oc1cn[nH]c1-c1ccc(OC)cc1O`, the thallium flux ratio (lower = more inhibition) entry is “inactive”. Consider `Cc1cccc(N(Cc2ccccc2)C(=O)c2ccccc2F)c1`, for which the thallium flux ratio (lower = more inhibition) result is “inactive”. As to `CC(=O)Nc1cccc(OCC(=O)/C=C2\N(C)c3ccccc3C2(C)C)c1`, the thallium flux ratio (lower = more inhibition) result is “inactive”. The result for `N#Cc1ccc(S(=O)(=O)NCC(=O)OCC(=O)NCCc2ccccc2)cc1` reads “inactive”; that for `CCc1ccc2nc3sc(C(=O)Nc4nnc(CC)s4)c(N)c3cc2c1`, 0.108 (active); that for `O=C(Oc1ccc(Br)cc1C(=S)N1CCOCC1)c1cccc([N+](=O)[O-])c1`, “inactive”. On to `COc1cccc(/C=N/Nc2cc(C)nc(-c3ccccc3O)n2)c1O`, for which the thallium flux ratio (lower = more inhibition) was 0.109 (active).

In the case of `COC(=O)c1cc(NC2c3ccccc3C(=O)N2c2ccc(Cl)cn2)cc(C(=O)OC)c1` (configuration not stated), the thallium flux ratio (lower = more inhibition) result was “inactive”.

In the case of `Cc1cccc2c1-c1sc(C(=O)NCCCN3CCc4ccccc4C3)cc1CO2`, the thallium flux ratio (lower = more inhibition) entry was “inactive”. Take `CC(C)c1cc(C(=O)N/N=C/c2ccoc2)c(O)c(C(C)C)c1`: the thallium flux ratio (lower = more inhibition) was 0.147 (active).

Turning to `C=CCSc1nsc(NC(=O)Nc2cccc(C(C)=O)c2)n1`, the thallium flux ratio (lower = more inhibition) result was “inactive”. For `CS/C(=C\C(=O)c1ccco1)Nc1ccccc1Cl`, the thallium flux ratio (lower = more inhibition) was 0.154 (active).

Regarding `COc1cccc(CN(C)CC(O)COC(c2ccccc2)c2ccccc2C)c1` (configuration not stated), the thallium flux ratio (lower = more inhibition) was 0.146 (active). Turning to `O=C(Nc1cccc(Cl)c1)Nc1ccccc1NS(=O)(=O)c1cccs1`, the thallium flux ratio (lower = more inhibition) was 0.131 (active). For `Cc1cccc(C)c1N1CCN(S(=O)(=O)N2CCCCC2)CC1`, the thallium flux ratio (lower = more inhibition) is 0.156 (active).

For `Clc1cccc(-c2nc(NCC3CCCO3)c3ccccc3n2)c1` (configuration not stated), the thallium flux ratio (lower = more inhibition) is 0.129 (active).

On to `CCn1ncc(Br)c1C(=O)Nc1cc(C)ccc1F`, for which the thallium flux ratio (lower = more inhibition) entry is “inactive”.

Regarding `CCCCC(=O)Nc1ccccc1N1CCN(c2ccc(F)cc2)CC1`, the thallium flux ratio (lower = more inhibition) entry is “inactive”.

Turning to `O=C(CSc1nc(Nc2ccccc2)nc(N2CCOCC2)n1)Nc1cc(Cl)ccc1O`, the thallium flux ratio (lower = more inhibition) was 0.137 (active). Regarding `COc1ccccc1C(c1nnnn1C(C)(C)C)N1CCN(Cc2ccccc2)CC1` (configuration not stated), the thallium flux ratio (lower = more inhibition) result is “inactive”.

As for `FC(F)(F)c1cccc(-c2cc3ccccc3nc2N2CCCC2)c1`, the thallium flux ratio (lower = more inhibition) was 0.127 (active). The result for `COc1cc(Cl)c(S(=O)(=O)N2CCN(Cc3ccc4c(c3)OCO4)CC2)cc1Cl` reads “inactive”; that for `COCCNc1cc(-c2ccccc2)nc2cc(-c3cccc(F)c3)nn12`, 0.13 (active); that for `CC(C)CCNC(=O)C(C)N(C(=O)Cn1nnc(-c2ccc(F)cc2)n1)C1CCCC1` (configuration not stated), “inactive”.
